Assay results from the supplement of paper PMC6411743.
± gives the standard deviation of the averaged measurements. Targets with the largest changes are over-represented here; the source holds about 6,500 in all.

Compound: Nc1ncnc2c1ncn2[C@@H]1O[C@H](COP(=O)(O)OP(=O)(O)OP(=O)(O)O)[C@@H](O)[C@H]1O [adenosine triphosphate]
Assay: NP40-soluble protein abundance relative to vehicle (solubility fold change) (ratio); higher = more soluble protein in presence of ATP
Summary of the method: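 Across three independent experiments, values are fold changes against the detergent-processed vehicle for each replicate, based on vsn-normalised intensities. The samples were Jurkat crude lysate treated with eight concentrations (0.1 to 10 mM) for 10 min at room temperature and then 3 min at 37 °C. Lysate was solubilised with 0.8% NP40 and benzonase, ultracentrifuged, and the supernatant analysed by TMT-labelled LC-MS/MS.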

Chain of UniProt O15504 (O15504 whole entry, one chain of several): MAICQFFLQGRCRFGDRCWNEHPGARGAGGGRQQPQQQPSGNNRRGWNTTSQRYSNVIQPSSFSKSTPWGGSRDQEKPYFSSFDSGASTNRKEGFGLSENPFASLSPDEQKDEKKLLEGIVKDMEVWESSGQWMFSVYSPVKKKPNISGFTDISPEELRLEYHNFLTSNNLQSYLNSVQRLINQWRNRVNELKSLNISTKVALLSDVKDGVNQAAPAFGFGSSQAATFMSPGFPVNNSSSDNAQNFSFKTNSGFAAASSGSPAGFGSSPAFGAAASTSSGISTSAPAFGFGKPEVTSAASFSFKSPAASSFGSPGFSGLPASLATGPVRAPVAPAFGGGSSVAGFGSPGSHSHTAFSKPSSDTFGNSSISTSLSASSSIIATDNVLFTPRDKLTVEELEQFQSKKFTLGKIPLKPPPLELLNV
Chain of UniProt O43143 (O43143 whole entry): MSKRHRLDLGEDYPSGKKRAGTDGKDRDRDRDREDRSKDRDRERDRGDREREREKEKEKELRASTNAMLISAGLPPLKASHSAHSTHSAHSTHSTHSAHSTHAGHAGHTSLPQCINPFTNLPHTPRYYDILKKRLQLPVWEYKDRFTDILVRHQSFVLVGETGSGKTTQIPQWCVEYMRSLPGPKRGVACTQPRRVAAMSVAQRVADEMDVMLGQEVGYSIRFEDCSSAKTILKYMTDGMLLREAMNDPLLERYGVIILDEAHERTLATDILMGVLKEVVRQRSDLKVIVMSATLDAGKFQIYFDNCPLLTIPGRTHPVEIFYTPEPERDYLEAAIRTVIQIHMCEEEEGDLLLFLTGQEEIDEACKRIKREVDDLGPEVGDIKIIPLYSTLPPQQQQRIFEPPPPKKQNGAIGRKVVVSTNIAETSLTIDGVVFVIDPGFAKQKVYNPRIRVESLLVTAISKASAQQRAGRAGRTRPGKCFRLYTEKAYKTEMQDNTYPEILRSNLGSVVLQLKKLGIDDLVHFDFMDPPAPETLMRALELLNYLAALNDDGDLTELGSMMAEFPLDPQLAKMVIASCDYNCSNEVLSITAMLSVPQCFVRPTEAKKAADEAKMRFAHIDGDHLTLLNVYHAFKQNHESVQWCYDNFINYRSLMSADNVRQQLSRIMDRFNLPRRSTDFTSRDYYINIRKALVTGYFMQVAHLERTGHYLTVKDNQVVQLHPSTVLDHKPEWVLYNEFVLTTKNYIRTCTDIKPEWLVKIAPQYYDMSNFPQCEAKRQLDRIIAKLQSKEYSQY
Chain of UniProt Q6P1N9 (Q6P1N9 whole entry, one chain of several): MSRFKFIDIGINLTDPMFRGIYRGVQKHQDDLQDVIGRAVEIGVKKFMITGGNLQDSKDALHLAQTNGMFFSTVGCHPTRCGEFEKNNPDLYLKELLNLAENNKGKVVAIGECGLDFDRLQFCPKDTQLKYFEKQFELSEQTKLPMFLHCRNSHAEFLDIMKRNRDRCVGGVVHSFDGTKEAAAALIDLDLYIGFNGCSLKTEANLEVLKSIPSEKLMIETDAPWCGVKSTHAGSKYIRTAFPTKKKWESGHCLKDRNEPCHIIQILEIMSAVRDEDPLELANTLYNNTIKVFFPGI
Chain of UniProt Q9BRQ6 (Q9BRQ6 whole entry, one chain of several): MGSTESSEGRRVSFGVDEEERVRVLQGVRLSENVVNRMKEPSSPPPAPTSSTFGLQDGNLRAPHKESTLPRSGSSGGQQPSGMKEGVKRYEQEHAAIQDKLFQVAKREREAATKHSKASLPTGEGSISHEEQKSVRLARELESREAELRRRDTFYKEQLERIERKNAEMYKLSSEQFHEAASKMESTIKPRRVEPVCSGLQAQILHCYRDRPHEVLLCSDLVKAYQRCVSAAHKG
Chain of UniProt O43257 (O43257 whole entry): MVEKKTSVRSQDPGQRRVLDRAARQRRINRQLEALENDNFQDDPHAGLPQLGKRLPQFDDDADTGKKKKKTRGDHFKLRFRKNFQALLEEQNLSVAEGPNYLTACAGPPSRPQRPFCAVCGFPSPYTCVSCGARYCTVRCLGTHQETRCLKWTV
Chain of UniProt O43676 (O43676 whole entry, one chain of several): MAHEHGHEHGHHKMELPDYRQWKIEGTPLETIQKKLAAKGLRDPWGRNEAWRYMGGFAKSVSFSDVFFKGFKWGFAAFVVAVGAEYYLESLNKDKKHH
Chain of UniProt Q8WV92 (Q8WV92 whole entry, one chain of several): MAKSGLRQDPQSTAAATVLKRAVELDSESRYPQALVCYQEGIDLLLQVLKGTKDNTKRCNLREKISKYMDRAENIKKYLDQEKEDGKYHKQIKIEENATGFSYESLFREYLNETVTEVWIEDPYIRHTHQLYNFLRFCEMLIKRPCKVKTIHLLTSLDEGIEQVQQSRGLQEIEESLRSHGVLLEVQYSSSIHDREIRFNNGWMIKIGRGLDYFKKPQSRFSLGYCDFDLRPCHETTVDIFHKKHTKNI
Chain of UniProt P25686 (P25686 whole entry, one chain of several): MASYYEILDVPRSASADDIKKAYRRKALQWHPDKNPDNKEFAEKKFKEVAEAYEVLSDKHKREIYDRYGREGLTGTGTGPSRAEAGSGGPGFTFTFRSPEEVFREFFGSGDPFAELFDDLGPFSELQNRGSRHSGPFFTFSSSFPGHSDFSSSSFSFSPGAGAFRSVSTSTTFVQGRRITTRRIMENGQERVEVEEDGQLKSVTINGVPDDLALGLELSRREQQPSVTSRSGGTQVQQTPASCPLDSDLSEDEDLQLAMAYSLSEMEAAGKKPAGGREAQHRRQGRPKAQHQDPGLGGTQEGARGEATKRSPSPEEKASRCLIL
Chain of UniProt Q86YR5 (Q86YR5 whole entry, one chain of several): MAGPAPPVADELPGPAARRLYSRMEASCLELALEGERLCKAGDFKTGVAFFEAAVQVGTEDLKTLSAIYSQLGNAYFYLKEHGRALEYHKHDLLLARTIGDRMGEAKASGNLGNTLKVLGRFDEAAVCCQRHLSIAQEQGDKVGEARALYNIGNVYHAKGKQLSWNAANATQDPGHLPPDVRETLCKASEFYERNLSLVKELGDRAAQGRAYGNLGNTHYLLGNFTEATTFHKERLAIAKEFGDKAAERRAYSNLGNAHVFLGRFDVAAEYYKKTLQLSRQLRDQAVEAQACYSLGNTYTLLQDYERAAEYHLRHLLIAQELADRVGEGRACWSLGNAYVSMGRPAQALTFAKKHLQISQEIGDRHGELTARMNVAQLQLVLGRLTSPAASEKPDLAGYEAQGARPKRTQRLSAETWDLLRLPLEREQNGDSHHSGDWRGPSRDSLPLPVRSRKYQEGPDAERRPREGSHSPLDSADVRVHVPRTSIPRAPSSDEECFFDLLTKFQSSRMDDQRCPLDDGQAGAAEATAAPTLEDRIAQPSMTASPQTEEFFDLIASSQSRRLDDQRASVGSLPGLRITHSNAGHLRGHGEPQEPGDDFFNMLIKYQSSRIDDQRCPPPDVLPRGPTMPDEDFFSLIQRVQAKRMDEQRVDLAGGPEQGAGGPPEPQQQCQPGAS
Chain of UniProt Q96MF7 (Q96MF7 whole entry, one chain of several): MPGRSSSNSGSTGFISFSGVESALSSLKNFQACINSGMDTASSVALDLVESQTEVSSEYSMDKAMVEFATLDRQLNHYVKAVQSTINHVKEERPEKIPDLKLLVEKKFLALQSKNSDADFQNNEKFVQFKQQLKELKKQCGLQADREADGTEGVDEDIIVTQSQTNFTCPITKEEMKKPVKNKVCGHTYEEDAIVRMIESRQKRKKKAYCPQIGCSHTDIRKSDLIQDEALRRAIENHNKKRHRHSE
Chain of UniProt Q9BXS9 (Q9BXS9 whole entry, one chain of several): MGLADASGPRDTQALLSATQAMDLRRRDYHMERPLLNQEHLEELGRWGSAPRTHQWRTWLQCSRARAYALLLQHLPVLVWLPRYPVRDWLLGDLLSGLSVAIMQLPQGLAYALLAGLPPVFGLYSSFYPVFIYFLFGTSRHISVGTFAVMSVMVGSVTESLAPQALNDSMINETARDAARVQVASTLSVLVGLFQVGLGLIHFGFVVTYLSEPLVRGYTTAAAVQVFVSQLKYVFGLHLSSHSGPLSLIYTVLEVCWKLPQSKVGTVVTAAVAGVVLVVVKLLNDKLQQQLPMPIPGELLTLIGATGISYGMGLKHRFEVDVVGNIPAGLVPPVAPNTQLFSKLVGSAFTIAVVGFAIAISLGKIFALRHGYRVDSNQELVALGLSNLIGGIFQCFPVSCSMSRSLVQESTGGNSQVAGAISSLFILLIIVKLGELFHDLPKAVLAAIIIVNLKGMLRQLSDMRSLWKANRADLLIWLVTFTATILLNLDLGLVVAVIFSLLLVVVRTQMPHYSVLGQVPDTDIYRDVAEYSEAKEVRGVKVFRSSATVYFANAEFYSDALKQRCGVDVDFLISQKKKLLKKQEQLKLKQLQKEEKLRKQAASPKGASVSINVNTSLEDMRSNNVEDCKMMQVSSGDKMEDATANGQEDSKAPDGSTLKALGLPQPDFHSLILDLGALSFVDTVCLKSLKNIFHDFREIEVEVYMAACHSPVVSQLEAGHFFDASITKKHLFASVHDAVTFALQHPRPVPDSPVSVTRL
Chain of UniProt Q16629 (Q16629 whole entry, one chain of several): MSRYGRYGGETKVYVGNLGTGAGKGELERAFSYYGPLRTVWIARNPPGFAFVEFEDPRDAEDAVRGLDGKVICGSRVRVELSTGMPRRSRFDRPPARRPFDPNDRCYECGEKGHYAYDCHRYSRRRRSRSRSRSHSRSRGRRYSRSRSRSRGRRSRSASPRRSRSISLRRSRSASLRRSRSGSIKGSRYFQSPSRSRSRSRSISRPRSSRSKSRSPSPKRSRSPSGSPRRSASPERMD

Question: For I3L0L6|Q9H6Y7 (UniProt Q9H6Y7), which NP40-soluble protein abundance (concentration: 1mM) is on record?
Answer: 0.901 ± 0.033

Question: And the NP40-soluble protein abundance (concentration: 2mM)?
Answer: 0.93 ± 0.016

Question: And the NP40-soluble protein abundance (concentration: 4mM)?
Answer: 0.896 ± 0.051

Question: What about the NP40-soluble protein abundance (concentration: 6mM) of the same target?
Answer: 0.962 ± 0.064

Question: And the NP40-soluble protein abundance (concentration: 8mM)?
Answer: 0.921 ± 0.066

Question: What about the NP40-soluble protein abundance (concentration: 10mM) of the same target?
Answer: 0.864 ± 0.065

Question: DHX15 (UniProt O43143) was tested. Which NP40-soluble protein abundance (concentration: 1mM) did it give?
Answer: 1.25 ± 0.079

Question: What about the NP40-soluble protein abundance (concentration: 2mM) of the same target?
Answer: 1.24 ± 0.071

Question: And the NP40-soluble protein abundance (concentration: 4mM)?
Answer: 1.24 ± 0.079

Question: What about the NP40-soluble protein abundance (concentration: 6mM) of the same target?
Answer: 1.24 ± 0.1

Question: What about the NP40-soluble protein abundance (concentration: 8mM) of the same target?
Answer: 1.33 ± 0.074

Question: And the NP40-soluble protein abundance (concentration: 10mM)?
Answer: 1.29 ± 0.044

Question: B4DWF2|Q9UKS7|Q9UKS7-2 (UniProt Q9UKS7) was tested. Which NP40-soluble protein abundance (concentration: 1mM) did it give?
Answer: 1.02 ± 0.062

Question: What about the NP40-soluble protein abundance (concentration: 2mM) of the same target?
Answer: 1.03 ± 0.072

Question: And the NP40-soluble protein abundance (concentration: 4mM)?
Answer: 1.04 ± 0.061

Question: What about the NP40-soluble protein abundance (concentration: 6mM) of the same target?
Answer: 1.11 ± 0.089

Question: And the NP40-soluble protein abundance (concentration: 8mM)?
Answer: 1.1 ± 0.061

Question: And the NP40-soluble protein abundance (concentration: 10mM)?
Answer: 1.2 ± 0.066

Question: Which NP40-soluble protein abundance (concentration: 1mM) does the source give for “C9JRD2|C9JXB9|P25686|P25686-2 (UniProt P25686)” here?
Answer: 0.969 ± 0.038

Question: And the NP40-soluble protein abundance (concentration: 2mM)?
Answer: 0.956 ± 0.019

Question: And the NP40-soluble protein abundance (concentration: 4mM)?
Answer: 0.956 ± 0.022

Question: What about the NP40-soluble protein abundance (concentration: 6mM) of the same target?
Answer: 0.971 ± 0.06

Question: And the NP40-soluble protein abundance (concentration: 8mM)?
Answer: 0.973 ± 0.016

Question: And the NP40-soluble protein abundance (concentration: 10mM)?
Answer: 0.977 ± 0.025

Question: “A0A0A0MSK4|Q86YR5|Q86YR5-4 (UniProt Q86YR5)” was tested. Which NP40-soluble protein abundance (concentration: 1mM) did it give?
Answer: 0.972 ± 0.037

Question: And the NP40-soluble protein abundance (concentration: 2mM)?
Answer: 0.99 ± 0.074

Question: And the NP40-soluble protein abundance (concentration: 4mM)?
Answer: 0.9991 ± 0.0089

Question: What about the NP40-soluble protein abundance (concentration: 6mM) of the same target?
Answer: 1.018 ± 0.0076

Question: And the NP40-soluble protein abundance (concentration: 8mM)?
Answer: 0.96 ± 0.021

Question: What about the NP40-soluble protein abundance (concentration: 10mM) of the same target?
Answer: 0.981 ± 0.05

Question: With C9JKQ2|O43676 (UniProt O43676) as the target, how does the NP40-soluble protein abundance (concentration: 1mM) read?
Answer: 0.921 ± 0.053

Question: And the NP40-soluble protein abundance (concentration: 2mM)?
Answer: 0.903 ± 0.08

Question: And the NP40-soluble protein abundance (concentration: 4mM)?
Answer: 0.867 ± 0.032

Question: What about the NP40-soluble protein abundance (concentration: 6mM) of the same target?
Answer: 0.908 ± 0.048

Question: What about the NP40-soluble protein abundance (concentration: 8mM) of the same target?
Answer: 0.862 ± 0.04

Question: And the NP40-soluble protein abundance (concentration: 10mM)?
Answer: 0.868 ± 0.042

Question: What does the source list for H7C3Q6|Q8WV92|B8ZZL5 (UniProt Q8WV92)?
Answer: NP40-soluble protein abundance (concentration: 1mM): 1.85 ± 0.55; NP40-soluble protein abundance (concentration: 2mM): 1.9 ± 0.66; NP40-soluble protein abundance (concentration: 4mM): 1.92 ± 0.67; NP40-soluble protein abundance (concentration: 6mM): 1.9 ± 0.76; NP40-soluble protein abundance (concentration: 8mM): 1.97 ± 0.67; NP40-soluble protein abundance (concentration: 10mM): 1.94 ± 0.67

Question: What does the source list for “A0A0B4J1Z1|C9JAB2|Q16629|Q16629-2|Q16629-3|Q16629-4 (UniProt Q16629)”?
Answer: NP40-soluble protein abundance (concentration: 1mM): 1.7 ± 0.28; NP40-soluble protein abundance (concentration: 2mM): 1.77 ± 0.28; NP40-soluble protein abundance (concentration: 4mM): 1.89 ± 0.28; NP40-soluble protein abundance (concentration: 6mM): 2.04 ± 0.31; NP40-soluble protein abundance (concentration: 8mM): 1.98 ± 0.38; NP40-soluble protein abundance (concentration: 10mM): 2.09 ± 0.36

Question: How did the NP40-soluble protein abundance (concentration: 1mM) turn out when “G3XAC1|Q9BXS9|Q9BXS9-3|Q9BXS9-7|A0A0C4DFT5|Q9BXS9-4|Q9BXS9-5 (UniProt Q9BXS9)” was run?
Answer: 0.909 ± 0.018

Question: What about the NP40-soluble protein abundance (concentration: 2mM) of the same target?
Answer: 0.891 ± 0.037

Question: And the NP40-soluble protein abundance (concentration: 4mM)?
Answer: 0.918 ± 0.073

Question: And the NP40-soluble protein abundance (concentration: 6mM)?
Answer: 0.885 ± 0.022

Question: What about the NP40-soluble protein abundance (concentration: 8mM) of the same target?
Answer: 0.867 ± 0.074

Question: And the NP40-soluble protein abundance (concentration: 10mM)?
Answer: 0.863 ± 0.071

Question: What does the source list for E5RG17|Q6P1N9 (UniProt Q6P1N9)?
Answer: NP40-soluble protein abundance (concentration: 1mM): 0.989 ± 0.02; NP40-soluble protein abundance (concentration: 2mM): 0.974 ± 0.013; NP40-soluble protein abundance (concentration: 4mM): 0.965 ± 0.02; NP40-soluble protein abundance (concentration: 6mM): 0.963 ± 0.052; NP40-soluble protein abundance (concentration: 8mM): 0.937 ± 0.019; NP40-soluble protein abundance (concentration: 10mM): 0.968 ± 0.019

Question: “B4DT96|C9JYA1|O15504|O15504-2 (UniProt O15504)” was tested. Which NP40-soluble protein abundance (concentration: 1mM) did it give?
Answer: 0.985 ± 0.095

Question: And the NP40-soluble protein abundance (concentration: 2mM)?
Answer: 1.21 ± 0.19

Question: What about the NP40-soluble protein abundance (concentration: 4mM) of the same target?
Answer: 1.29 ± 0.17

Question: And the NP40-soluble protein abundance (concentration: 6mM)?
Answer: 1.43 ± 0.42

Question: What about the NP40-soluble protein abundance (concentration: 8mM) of the same target?
Answer: 1.42 ± 0.26

Question: And the NP40-soluble protein abundance (concentration: 10mM)?
Answer: 1.77 ± 0.49

Question: How did the NP40-soluble protein abundance (concentration: 1mM) turn out when J3QTA6|Q9BRQ6 (UniProt Q9BRQ6) was run?
Answer: 0.958 ± 0.12

Question: And the NP40-soluble protein abundance (concentration: 2mM)?
Answer: 0.921 ± 0.073

Question: What about the NP40-soluble protein abundance (concentration: 4mM) of the same target?
Answer: 0.897 ± 0.087

Question: And the NP40-soluble protein abundance (concentration: 6mM)?
Answer: 0.925 ± 0.13

Question: What about the NP40-soluble protein abundance (concentration: 8mM) of the same target?
Answer: 0.918 ± 0.093

Question: What about the NP40-soluble protein abundance (concentration: 10mM) of the same target?
Answer: 0.874 ± 0.067

Question: For E5RFJ1|Q96MF7 (UniProt Q96MF7), which NP40-soluble protein abundance (concentration: 1mM) is on record?
Answer: 1.04 ± 0.053

Question: And the NP40-soluble protein abundance (concentration: 2mM)?
Answer: 1.04 ± 0.012

Question: What about the NP40-soluble protein abundance (concentration: 4mM) of the same target?
Answer: 1.03 ± 0.017

Question: What about the NP40-soluble protein abundance (concentration: 6mM) of the same target?
Answer: 1.09 ± 0.036

Question: What about the NP40-soluble protein abundance (concentration: 8mM) of the same target?
Answer: 1.01 ± 0.018

Question: And the NP40-soluble protein abundance (concentration: 10mM)?
Answer: 1 ± 0.034

Question: “C9JJN9|Q8N3P4|Q8N3P4-2|Q8N3P4-3 (UniProt Q8N3P4)” was tested. Which NP40-soluble protein abundance (concentration: 1mM) did it give?
Answer: 1.01 ± 0.053

Question: And the NP40-soluble protein abundance (concentration: 2mM)?
Answer: 0.984 ± 0.04

Question: What about the NP40-soluble protein abundance (concentration: 4mM) of the same target?
Answer: 0.994 ± 0.068

Question: What about the NP40-soluble protein abundance (concentration: 6mM) of the same target?
Answer: 0.9606 ± 0.0047

Question: And the NP40-soluble protein abundance (concentration: 8mM)?
Answer: 0.955 ± 0.039

Question: And the NP40-soluble protein abundance (concentration: 10mM)?
Answer: 0.979 ± 0.023

Question: ZNHIT1 (UniProt O43257) was tested. Which NP40-soluble protein abundance (concentration: 1mM) did it give?
Answer: 1.12 ± 0.047

Question: What about the NP40-soluble protein abundance (concentration: 2mM) of the same target?
Answer: 1.16 ± 0.012

Question: What about the NP40-soluble protein abundance (concentration: 4mM) of the same target?
Answer: 1.27 ± 0.042

Question: What about the NP40-soluble protein abundance (concentration: 6mM) of the same target?
Answer: 1.3 ± 0.037

Question: What about the NP40-soluble protein abundance (concentration: 8mM) of the same target?
Answer: 1.16 ± 0.037

Question: What about the NP40-soluble protein abundance (concentration: 10mM) of the same target?
Answer: 1.19 ± 0.073
